Results filed as inconclusive are left out. Where a call stands in place of a potency, no number is given. Active and inactive are the calls of the source. Calls follow the shape of the dose curve; as a rule, active = well fitted inhibition curve with a large enough effect; inconclusive = small, poorly fitted or top-dose-only effect; inactive = flat fitted curve, though single readings scatter. Peptide text beside a SMILES is read from it.
test system: CP268; assay: qHTS profiling for inhibitors of Plasmodium falciparum proliferation (AID 504749); also: nearly all actives have a fitted effect of over 60% in size; conditions: P. falciparum in erythrocytes, SYBR Green DNA, 72 h; series mostly up to 12.8 µM
Summary of the method: (§1)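 Three-day growth assay of blood-stage parasites in erythrocytes (0.3% parasitemia, 2.5% hematocrit) at 37 C, 5% CO2, quantified by SYBR Green DNA staining after overnight detergent lysis.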
Potency is read from the fitted curve at half-maximal effect.

Row | Structure (SMILES) | Potency
1 | CN(C)CCCOC1C(C(O)CO)OC2OC(C)(C)O[C@@H]21 (stereo partly specified) | inactive
2 | CCC(C)C(=O)OC1CCC=C2C=CC(C)C(CCC3CC(O)CC(=O)O3)[C@@H]21 (stereo partly specified) | inactive
3 | CC(=O)OC1CCC2C3CCc4cc(O)ccc4C3CCC12C (stereo unspecified) | inactive
4 | CC[C@@]12CCCN3CCc4c(n(c5ccccc45)[C@](O)(C(=O)OC)C1)C32 (stereo partly specified) | inactive
5 | NC(C(=O)O)[C@@H]1CC(Cl)=NO1 (stereo partly specified) | 1.51 µM (active)
6 | CN1CC(=O)N=C1N | inactive
7 | OCC1OC([S-])[C@H](O)C(O)C1O.[Au+] (stereo partly specified) | inactive
8 | CC(C)C1CCC(C(=O)NC(Cc2ccccc2)C(=O)O)CC1 (stereo unspecified) | inactive
9 | CCC(CCC(C)C1CCC2C3CC=C4CC(O)CC[C@@]4(C)C3CC[C@@]12C)C(C)C (stereo partly specified) | inactive
10 | C[C@]12CCC(=O)C=C1CCC1C2C(=O)C[C@]2(C)C1CC[C@]2(O)C(=O)CO (stereo partly specified) | inactive
11 | OCC1O[C@H](OC2C(CO)O[C@@](O)(CO)C2O)C(O)C(O)C1O (stereo partly specified) | inactive
12 | CC1(C)OC2CO[C@]3(COS(N)(=O)=O)OC(C)(C)OC3C2O1 (stereo partly specified) | inactive
13 | CC1(C)OC2CC(=O)OC[C@@]23C1CC(=O)[C@]1(C)C3CC[C@@]2(C)C(c3ccoc3)OC(=O)C3O[C@@]321 (stereo partly specified) | inactive
14 | CCOC(=O)C1=CC(OC(CC)CC)C(NC(C)=O)C(N)C1 (stereo unspecified) | inactive
15 | COC1C=CO[C@@]2(C)Oc3c(C)c(O)c4c(O)c(c5c(nc6cc(C)ccn65)c4c3C2=O)NC(=O)/C(C)=C\C=CC(C)C(O)[C@@H](C)C(O)C(C)[C@@H](OC(C)=O)C1C (stereo partly specified) | 12 µM (active)
16 | COC(=O)C(Cc1ccccc1)NC(=O)C(N)CC(=O)O (stereo not drawn) (H-Asp-Phe-OMe; configuration not given here) | inactive
17 | C[C@]12C=CC(=O)C=C1CCC1C2C(O)C[C@]2(C)C1CC[C@]2(O)C(=O)CO (stereo partly specified) | inactive

Row | Structure (SMILES) | Potency
18 | CC1(C)S[C@H]2C(NC(=O)[C@@H](N)c3ccc(O)cc3)C(=O)N2[C@@H]1C(=O)O (stereo partly specified) | inactive
19 | CC(C)=CCC[C@](C)(O)C1CC=C(C)CC1 (stereo partly specified) | inactive
20 | C[C@]1(c2ccccc2)OC(C(=O)O)=CC1=O | inactive
21 | CC(=O)N[C@H](CC(C)C)C(=O)O | inactive
22 | COc1ccc2cc(C(C)CO)ccc2c1 (stereo unspecified) | inactive
23 | COC1C=CO[C@@]2(C)Oc3c(C)c(O)c4c(O)c(c(C=NN5CCN(C)CC5)c(O)c4c3C2=O)NC(=O)/C(C)=C\C=CC(C)C(O)[C@@H](C)C(O)C(C)[C@H](OC(C)=O)C1C (stereo partly specified) | 4.78 µM (active)
24 | CC1CCC(C(C)C)C(=O)C1 (stereo unspecified) | inactive
25 | CNC1CC(N)[C@H](O)[C@@H](O[C@@H]2OC(CO)C3OC4(OC(C(N)CO)C(O)C(O)C4O)O[C@@H]3[C@H]2O)C1O (stereo partly specified) | inactive
26 | CCCC(=O)O[C@]1(C(=O)CO)CCC2[C@@H]3CCC4=CC(=O)CC[C@]4(C)C3C(O)C[C@]21C (stereo partly specified) | inactive
27 | CC(=O)[C@]1(O)CCC2C3C=C(Cl)C4=CC(=O)C5CC5[C@@]4(C)C3CC[C@]21C (stereo partly specified) | inactive
28 | CC(=O)N[C@@H]1C(O)OC(CO)C(O)C1O (stereo partly specified) | inactive
29 | C/C1=C2N=C(/C=C3N=C(/C(C)=C4\[N-]C(C)(C5N=C1C(C)(CCC(=O)NCC(C)OP(=O)([O-])O[C@H]1C(O)C(n6cnc7cc(C)c(C)cc76)O[C@@H]1CO)C5CC(N)=O)C(C)(CC(N)=O)C4CCC(N)=O)C(C)(CC(N)=O)C\3CCC(N)=O)C(C)(C)C/2CCC(N)=O.[CH2-]C1OC(n2cnc3c(N)ncnc32)C(O)C1O.[Co] (stereo partly specified) | inactive
30 | O=C1OC(CO)C(O)C(O)C1O (stereo unspecified) | inactive
31 | CNC1C(OC2C(O[C@@H]3C(O)C(O)[C@@H](N=C(N)N)C(O)C3N=C(N)N)OC(C)[C@@]2(O)CO)OC(CO)C(O)C1O (stereo partly specified) | inactive
32 | COc1cc(C2c3cc4c(cc3C(O[C@@H]3OC5COC(c6cccs6)OC5C(O)C3O)C3COC(=O)C23)OCO4)cc(OC)c1O (stereo partly specified) | 4.26 µM (active)
33 | Nc1nc2ncc(CNc3ccc(C(=O)NC(CCC(=O)O)C(=O)O)cc3)nc2c(=O)[nH]1 (stereo unspecified) | inactive

test system: CP269; assay: as above; conditions: P. falciparum in erythrocytes, SYBR Green DNA, 72 h; series mostly up to 12.8 µM
Summary of the method: as §1

Row | Structure (SMILES) | Potency
34 | CN(C)CCCOC1C(C(O)CO)OC2OC(C)(C)O[C@@H]21 (stereo partly specified) | inactive
35 | CCC(C)C(=O)OC1CCC=C2C=CC(C)C(CCC3CC(O)CC(=O)O3)[C@@H]21 (stereo partly specified) | inactive
36 | CC(=O)OC1CCC2C3CCc4cc(O)ccc4C3CCC12C (stereo unspecified) | inactive
37 | CC[C@@]12CCCN3CCc4c(n(c5ccccc45)[C@](O)(C(=O)OC)C1)C32 (stereo partly specified) | inactive
38 | NC(C(=O)O)[C@@H]1CC(Cl)=NO1 (stereo partly specified) | 2.69 µM (active)
39 | CN1CC(=O)N=C1N | inactive
40 | OCC1OC([S-])[C@H](O)C(O)C1O.[Au+] (stereo partly specified) | inactive
41 | CC(C)C1CCC(C(=O)NC(Cc2ccccc2)C(=O)O)CC1 (stereo unspecified) | inactive
42 | CCC(CCC(C)C1CCC2C3CC=C4CC(O)CC[C@@]4(C)C3CC[C@@]12C)C(C)C (stereo partly specified) | inactive
43 | C[C@]12CCC(=O)C=C1CCC1C2C(=O)C[C@]2(C)C1CC[C@]2(O)C(=O)CO (stereo partly specified) | inactive
44 | OCC1O[C@H](OC2C(CO)O[C@@](O)(CO)C2O)C(O)C(O)C1O (stereo partly specified) | inactive
45 | CC1(C)OC2CO[C@]3(COS(N)(=O)=O)OC(C)(C)OC3C2O1 (stereo partly specified) | inactive
46 | CC1(C)OC2CC(=O)OC[C@@]23C1CC(=O)[C@]1(C)C3CC[C@@]2(C)C(c3ccoc3)OC(=O)C3O[C@@]321 (stereo partly specified) | inactive
47 | CCOC(=O)C1=CC(OC(CC)CC)C(NC(C)=O)C(N)C1 (stereo unspecified) | inactive
48 | COC1C=CO[C@@]2(C)Oc3c(C)c(O)c4c(O)c(c5c(nc6cc(C)ccn65)c4c3C2=O)NC(=O)/C(C)=C\C=CC(C)C(O)[C@@H](C)C(O)C(C)[C@@H](OC(C)=O)C1C (stereo partly specified) | 10.7 µM (active)
49 | COC(=O)C(Cc1ccccc1)NC(=O)C(N)CC(=O)O (stereo not drawn) (H-Asp-Phe-OMe; configuration not given here) | inactive
50 | C[C@]12C=CC(=O)C=C1CCC1C2C(O)C[C@]2(C)C1CC[C@]2(O)C(=O)CO (stereo partly specified) | inactive

Row | Structure (SMILES) | Potency
51 | CC1(C)S[C@H]2C(NC(=O)[C@@H](N)c3ccc(O)cc3)C(=O)N2[C@@H]1C(=O)O (stereo partly specified) | inactive
52 | CC(C)=CCC[C@](C)(O)C1CC=C(C)CC1 (stereo partly specified) | inactive
53 | C[C@]1(c2ccccc2)OC(C(=O)O)=CC1=O | inactive
54 | CC(=O)N[C@H](CC(C)C)C(=O)O | inactive
55 | COc1ccc2cc(C(C)CO)ccc2c1 (stereo unspecified) | inactive
56 | COC1C=CO[C@@]2(C)Oc3c(C)c(O)c4c(O)c(c(C=NN5CCN(C)CC5)c(O)c4c3C2=O)NC(=O)/C(C)=C\C=CC(C)C(O)[C@@H](C)C(O)C(C)[C@H](OC(C)=O)C1C (stereo partly specified) | 4.26 µM (active)
57 | CC1CCC(C(C)C)C(=O)C1 (stereo unspecified) | inactive
58 | CNC1CC(N)[C@H](O)[C@@H](O[C@@H]2OC(CO)C3OC4(OC(C(N)CO)C(O)C(O)C4O)O[C@@H]3[C@H]2O)C1O (stereo partly specified) | inactive
59 | CCCC(=O)O[C@]1(C(=O)CO)CCC2[C@@H]3CCC4=CC(=O)CC[C@]4(C)C3C(O)C[C@]21C (stereo partly specified) | inactive
60 | CC(=O)[C@]1(O)CCC2C3C=C(Cl)C4=CC(=O)C5CC5[C@@]4(C)C3CC[C@]21C (stereo partly specified) | inactive
61 | CC(=O)N[C@@H]1C(O)OC(CO)C(O)C1O (stereo partly specified) | inactive
62 | C/C1=C2N=C(/C=C3N=C(/C(C)=C4\[N-]C(C)(C5N=C1C(C)(CCC(=O)NCC(C)OP(=O)([O-])O[C@H]1C(O)C(n6cnc7cc(C)c(C)cc76)O[C@@H]1CO)C5CC(N)=O)C(C)(CC(N)=O)C4CCC(N)=O)C(C)(CC(N)=O)C\3CCC(N)=O)C(C)(C)C/2CCC(N)=O.[CH2-]C1OC(n2cnc3c(N)ncnc32)C(O)C1O.[Co] (stereo partly specified) | inactive
63 | O=C1OC(CO)C(O)C(O)C1O (stereo unspecified) | inactive
64 | CNC1C(OC2C(O[C@@H]3C(O)C(O)[C@@H](N=C(N)N)C(O)C3N=C(N)N)OC(C)[C@@]2(O)CO)OC(CO)C(O)C1O (stereo partly specified) | inactive
65 | COc1cc(C2c3cc4c(cc3C(O[C@@H]3OC5COC(c6cccs6)OC5C(O)C3O)C3COC(=O)C23)OCO4)cc(OC)c1O (stereo partly specified) | 1.69 µM (active)
66 | Nc1nc2ncc(CNc3ccc(C(=O)NC(CCC(=O)O)C(=O)O)cc3)nc2c(=O)[nH]1 (stereo unspecified) | inactive

From PubChem BioAssay (NCATS)
